Only some compounds are listed: those with a hit (about 3% of all), similar ones and a draw of the others.
GDH-TPI counter – inhibits GDH-TPI coupling enzymes, artifact for Mtb FBA screen. GDH-TPI coupled enzyme counterscreen, NADH absorbance. inhibition, % at 4.8 µM. hit rate 1.2% among 360,000. AID 588335; in the data active = inhibition above about 30%;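 note: 0% = DMSO wells and 100% = wells lacking the enzyme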
BH1578 lux ind – quorum light induction in luxS cqsA deficient V. cholerae | V. cholerae BH1578 lux reporter, luminescence, 6 h | activation, % at 18.7 µM | hit rate 0.16% among 350,000; in the data active = activation mostly above about 9.7%, no sharp cut-off
Mtb FBA inh – inhibits M. tuberculosis FBA enzyme; P9WQA3; purified M. tuberculosis FBA, fluorescence read-out; inhibition, % at 1 µM; hit rate 2.3% among 360,000; AID 588726; in the data active = inhibition above about 27%;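 note: 0% = vehicle and 100% = reference inhibitor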
Target sequence (P9WQA3 whole entry, looked up): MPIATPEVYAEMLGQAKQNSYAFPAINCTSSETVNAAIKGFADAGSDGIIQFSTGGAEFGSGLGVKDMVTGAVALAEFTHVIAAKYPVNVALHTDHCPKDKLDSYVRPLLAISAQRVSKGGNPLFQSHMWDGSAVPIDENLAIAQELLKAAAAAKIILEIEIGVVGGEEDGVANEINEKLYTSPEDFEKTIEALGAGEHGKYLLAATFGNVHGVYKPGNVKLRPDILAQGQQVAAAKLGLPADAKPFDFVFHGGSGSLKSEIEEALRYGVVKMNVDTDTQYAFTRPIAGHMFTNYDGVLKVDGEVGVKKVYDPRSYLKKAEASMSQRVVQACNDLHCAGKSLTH
BioA inh – inhibitors of Mycobacterium tuberculosis BioA enzyme. inhibition, % at 9.99 µM. purified M. tuberculosis BioA enzyme, plate reader. hit rate 0.096% among 360,000. AID 602481; in the data active = inhibition above about 40%
* hit, by the source's call; i = inactive; nt = no result shown; + = active, no number; ! = not active in a repeat.

SMILES	GDH-TPI counter	BH1578 lux ind	Mtb FBA inh	BioA inh
COc1ccc(S(=O)(=O)N2CCCCN3[C@H](CO)[C@H](c4ccc(C#CC5CC5)cc4)[C@H]3C2)cc1	nt	nt	nt	5.4
CC[n+]1c(/C=C/N(C)c2ccccc2)oc2ccccc21	67.6*	-0.5	-1.0	0.5
O=C(N[C@@H]1CC[C@@H](CCn2cc(-c3ccccn3)nn2)O[C@H]1CO)c1ccncc1	nt	nt	nt	-1.9
O=C(Nc1ccc(C(=O)O)cc1)/C(=C\c1ccc2c(c1)OCO2)NC(=O)c1ccccc1Cl	34.8*	i	-0.3	-0.5
CC(Oc1ccc2c(c1)oc(=O)c1ccccc12)C(=O)NCCN1CCOCC1 (configuration not stated)	4.7	-0.1	60.0*	1.3
CNc1cnc(-c2ccccc2OC)cn1	18.6	i	124.9*	-0.8
O=Nc1c(O)n(Cc2ccccc2)c2ccccc12	10.1	80.9*	-1.7	3.0
O=C(NC1CCCCC1)N[C@H]1CC[C@@H](CC(=O)N2CCOCC2)O[C@@H]1CO	nt	nt	nt	-2.1
C[C@@H]1CN([C@@H](C)CO)C(=O)c2cc(C#CC3CCCC3)cnc2O[C@@H]1CN(C)S(=O)(=O)c1cccc(F)c1	nt	nt	nt	4.8
C[C@@H](O)C#Cc1cnc2c(c1)C(=O)N([C@@H](C)CO)C[C@H](C)[C@@H](CN(C)Cc1ccccn1)O2	nt	nt	nt	-0.8
COCc1cc(=O)n2[nH]cc(-c3ccccc3)c2n1	22.8	-0.8	132.6*	-1.7
CCOC(=O)/C(=C/c1c[nH]c2ccccc12)NC(C)=O	37.6*	i	-2.1	1.1
CN(C)C(=O)C[C@@H]1CC[C@@H](NC(=O)C2CC2)[C@@H](CO)O1	nt	nt	nt	-1.4
O=C(/C=C/c1ccc(Cl)cc1)N(c1ccccn1)C1CCCCC1	4.7	i	-7.9	-0.6
O=C(Nc1nc2ccccc2n1CCN1CCOCC1)c1ccc(COc2ccccc2Br)o1	13.7	i	4.0	nt
C[C@H]1CCCCO[C@H](CN(C)C(=O)Nc2cccc3ccccc23)[C@@H](C)CN([C@@H](C)CO)C(=O)c2cc(NC(=O)C3CCCCC3)ccc2O1	nt	nt	nt	1.0
COc1ccc2sc(-c3ccc(N(C)C)cc3)c(C#CCCO)c2c1	18.8	-0.8	+	-1.1
CO/N=C1\CCn2c1c(C)c1ccccc12	31.4*	0.2	3.1	-2.6
Cc1ccc2[nH]c3c(c2c1)CCCC3C(N)=O (configuration not stated)	7.6	-0.4	3.8	nt
COCCNC(=O)/C(C#N)=C/C=C/c1ccccc1[N+](=O)[O-]	47.6*	2.0	-0.8	nt
CCN(CC)S(=O)(=O)c1ccc(N=N/C(C(C)=O)=C(/C)O)cc1	39.8*	-0.7	-1.0	-0.8
C[C@@H]1CN([C@@H](C)CO)C(=O)c2cc(NS(=O)(=O)c3ccc(F)cc3)ccc2O[C@@H](C)CCCCO[C@@H]1CN(C)C(=O)Nc1ccccc1	nt	nt	nt	-3.0
CC(=O)OC1c2c(ccc3ccc(=O)oc23)OC(C)(C)C1OC(=O)CC(C)C (configuration not stated)	10.9	6.2	15.7	4.4
COc1ccc2[nH]c3c(=O)n(/N=C/[C@H]4C(C)C=C(C)CC4C)c(=O)[nH]c3c2c1 (some centres not stated)	10.6	0.8	155.8*	-6.1
CCCc1cc(=O)oc2c3c(cc(OCC(=O)N4CCC(C(=O)O)CC4)c12)OC(C)(C)CC3	20.1	-0.3	+	1.0
SMILES	GDH-TPI counter	BH1578 lux ind	Mtb FBA inh	BioA inh
Cc1ccc(NC(=O)c2cc3ccccc3oc2=N)cc1	2.6	i	-1.8	-1.2
C[C@@H]1CN([C@H](C)CO)C(=O)c2cc(C#CC3(O)CCCC3)cnc2O[C@@H]1CN(C)C(=O)CC1CC1	nt	nt	nt	-2.0
CCOc1ccc(/C=N/NC(=O)c2ccc3nc[nH]c3c2)cc1OC	41.6*	i	4.0	5.4
COc1cc(OC)c2cc(C(=O)N/N=C/c3cccc(OC)c3O)[nH]c2c1	43.0*	-0.4	6.2	3.1
CCN(CC)CCn1cnc2c([nH]c3cccc(OC)c32)c1=O	-6.4	0.4	103.4*	1.8
COc1ccc(CN2CCN(c3ccccn3)CC2)c(OC)c1C	18.6	i	+!	4.4
O=C(N/N=C/C=C\c1cccc([N+](=O)[O-])c1)c1ccccn1	34.3*	i	-6.0	nt
Cc1cc(=O)oc2c(C)c(OC(C)C(=O)NCCN3CCOCC3)ccc12 (configuration not stated)	5.0	i	12.6	nt
C/C=C/c1ccc([C@H]2[C@@H](CO)N(C(=O)C3CC3)[C@@H]2CN(CC)C(C)=O)cc1	nt	nt	nt	3.3
Cc1ccc(C(=O)/C=C/c2ccc(F)cc2)o1	39.1*	i	-2.7	-1.0
COc1ccccc1N1CCc2c(C)nc3c(OC)cccc3c21	46.1*	-1.0	6.8	15.8
CC(=C/c1ccccc1)/C=C1/SC(N2CCOCC2)=NC1=O	32.0*	-0.3	0.0	3.9
C[C@H](CO)N1C[C@H](C)[C@@H](CN(C)S(=O)(=O)c2ccc(Cl)cc2)Oc2ccc(NS(C)(=O)=O)cc2C1=O	nt	nt	nt	-2.4
C=CCn1c(O)c(N=NC(=S)Nc2cccc(OC)c2)c2ccccc21	34.6*	-0.2	-10.2	-0.4
CCCCN1C2=C(C(=O)CCC2)C(c2ccc(Cl)c(Cl)c2)C2=C1c1ccccc1C2=O (configuration not stated)	-10.8	i	-14.2	0.5
COc1ccc(-c2cnc3c(c2)C(=O)N([C@H](C)CO)C[C@H](C)[C@@H](CN(C)Cc2cccnc2)O3)cc1	nt	nt	nt	4.7
Cc1ccc(S(=O)(=O)N[C@@H]2CC[C@@H](CCNS(=O)(=O)Cc3ccccc3)O[C@H]2CO)cc1	nt	nt	nt	-4.1
CNc1ncc(C(=O)c2ccc(Cl)cc2)s1	46.8*	-0.4	-1.8	-0.3
CCCCCCCCOc1ccc(C2OC34CCCCC3C(C#N)(C#N)C2(C#N)C(=N)O4)cc1 (configuration not stated)	-2.2	i	49.8*	-9.1
COc1ccc(N(C)C(=O)c2cc3c(s2)-c2c(C)cccc2OC3)c(OC)c1	31.2*	i	6.5	-0.8
COc1cccc(Oc2coc3c(CN4CCOCC4)c(O)ccc3c2=O)c1	25.7	i	115.4*	0.5
CCC(=O)N(C)C[C@@H]1Oc2cc(C#Cc3ccccc3)ccc2S(=O)(=O)N([C@H](C)CO)C[C@H]1C	nt	nt	nt	-0.9
O=C(C[C@H]1CC[C@@H](NS(=O)(=O)c2ccccc2)[C@@H](CO)O1)N1CCc2ccccc2C1	nt	nt	nt	-2.0
Cc1ccccc1-n1c(C)cc(/C=N/NC(=O)c2ccncc2)c1C	31.2*	i	-1.1	1.0
COc1ccc(NC(=O)Nc2ccc3c(c2)C(=O)N([C@H](C)CO)C[C@H](C)[C@@H](CN(C)C)OCCCC[C@@H](C)O3)cc1	nt	nt	nt	-5.0
SMILES	GDH-TPI counter	BH1578 lux ind	Mtb FBA inh	BioA inh
CO[C@@H]1CN(C)C(=O)c2cc(NC(=O)c3ccccc3F)ccc2OC[C@@H](C)NC[C@@H]1C	nt	nt	nt	-1.2
O=c1cc(-c2ccc(O)cc2)oc2c(-c3c(O)cc(O)c4c(=O)cc(-c5ccc(O)cc5)oc34)c(O)cc(O)c12	35.3*	-0.6	1.1	-2.6
Cc1cc2oc(=O)cc(CN3CCOCC3)c2cc1C(C)C	-0.4	-0.2	-1.7	0.9
CC(=O)/C(N=Nc1ccc(C(=O)O)cc1)=C(\C)O	14.8	-1.5	-5.5	-0.5
C[C@@H]1CN([C@@H](C)CO)C(=O)c2cc(NS(C)(=O)=O)ccc2O[C@@H]1CN(C)C(=O)Nc1cccc2ccccc12	nt	nt	nt	-2.8
COc1ccccc1N1CCN(C(c2cc3cc(C)ccc3[nH]c2=O)c2nnnn2C2CCCC2)CC1 (configuration not stated)	-1.0	1.7	-0.7	-2.6

Assay outcomes (PubChem)
